This is part of a sample that, as a whole, favours compounds with a hit. Of some 79,000 tested, about 15% had one in any assay. Activity calls are given as the source filed them. Cut-off read from the data, not from the text of the source: active = growth inhibition above about 70%; inactive = the rest.
How the values were obtained:
[1] = NCI Yeast Anticancer Drug Screen. Data for the rad52 strain (AID 147);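 note: 0% = growth of vehicle-treated control cultures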; details: S. cerevisiae rad52 mutant growth inhibition, active compounds read high
Summary of the method: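 Yeast strain carrying a DNA damage repair alteration was exposed to test compounds. Growth inhibition was measured relative to vehicle-treated controls.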

[2] = NCI Yeast Anticancer Drug Screen. Data for the wt1 strain (AID 149);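 note: 0% = growth of vehicle-treated wt1 cultures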; details: S. cerevisiae wt1 strain (SPY 50644) growth inhibition, active compounds read high
Summary of the method: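 Using yeast strain wt1, compound-induced growth inhibition was determined against vehicle-treated cultures.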

[3] = NCI Yeast Anticancer Drug Screen. Data for the mgt1 strain (AID 153); details: S. cerevisiae mgt1 mutant growth inhibition, active compounds read high
Summary of the method: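 Yeast mgt1 strain (DNA repair/cell-cycle alteration panel) exposed to compounds; growth inhibition measured relative to vehicle-treated controls.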

[4] = NCI Yeast Anticancer Drug Screen. Data for the rad50 strain (AID 155);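 note: 0% = growth of vehicle-only cultures of the same strain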; details: S. cerevisiae rad50 strain growth inhibition, active compounds read high
Summary of the method: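 Relative growth inhibition (compound vs vehicle) was measured in yeast with a defined repair-gene alteration.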

[5] = NCI Yeast Anticancer Drug Screen. Data for the mec2-1 strain (AID 157); details: S. cerevisiae mec2-1 strain, active compounds read high
Summary of the method: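 mec2-1 yeast strain, carrying an alteration in DNA damage repair or cell cycle control, was exposed to compounds; growth inhibition was measured relative to vehicle-treated controls.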

[6] = NCI Yeast Anticancer Drug Screen. Data for the rad14 strain (AID 159);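 note: 0% = growth of vehicle-treated control cultures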; details: S. cerevisiae rad14 strain growth inhibition, active compounds read high
Summary of the method: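 Screen for anticancer potential: a yeast strain altered in DNA damage repair is grown with compound, and reduced growth is quantified against vehicle controls.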

[7] = NCI Yeast Anticancer Drug Screen. Data for the sgs1 mgt1 strain (AID 161);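 note: 0% = growth of cultures given vehicle only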; details: S. cerevisiae sgs1 mgt1 strain, active compounds read high
Summary of the method: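 Growth of a repair-deficient yeast mutant was monitored after compound treatment and expressed as inhibition relative to vehicle-treated cultures.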

[8] = NCI Yeast Anticancer Drug Screen. Data for the CLN2oe strain (AID 163);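 note: 0% = growth of vehicle-only control cultures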; details: S. cerevisiae CLN2oe strain, active compounds read high
Summary of the method: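 Yeast cells carrying a defined cell-cycle control alteration were exposed to test compounds. Growth inhibition was scored against vehicle-treated control cultures.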

[9] = NCI Yeast Anticancer Drug Screen. Data for the cln2 rad14 strain (AID 165);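 note: 0% = growth equal to vehicle treated cultures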; details: S. cerevisiae cln2 rad14 strain, active compounds read high
Summary of the method: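 Yeast carrying cln2 and rad14 alterations (cell cycle control and DNA damage repair) were exposed to compounds. Growth inhibition was measured against vehicle-treated controls.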

[10] = NCI Yeast Anticancer Drug Screen. Data for the bub3 strain (AID 167); details: S. cerevisiae bub3 mutant strain, active compounds read high
Summary of the method: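 Screening used yeast with an engineered genetic alteration affecting cell cycle control. Compound-exposed cultures were compared with vehicle cultures, and reduced growth was taken as inhibition.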

[11] = NCI Yeast Anticancer Drug Screen. Data for the wt2 strain (AID 169);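 note: 0% = growth of vehicle-treated yeast cultures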; details: S. cerevisiae wt2 strain growth inhibition, active compounds read high
Summary of the method: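 Yeast cells were exposed to test compounds, and growth inhibition was measured relative to vehicle-treated controls.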

[12] = NCI Yeast Anticancer Drug Screen. Data for the mlh1 strain (AID 171);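 note: 0% = growth of vehicle-treated control cultures of the same strain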; details: S. cerevisiae mlh1 strain growth inhibition, active compounds read high
Summary of the method: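 Yeast carrying a defined genetic alteration in DNA damage repair or cell cycle control were exposed to test compounds. Growth inhibition was measured relative to vehicle-treated controls.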

[13] = NCI Yeast Anticancer Drug Screen. Data for the sgs1 strain (AID 173);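 note: 0% = growth of vehicle-only control cultures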; details: S. cerevisiae sgs1 mutant, active compounds read high
Summary of the method: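 Yeast mutant strains carrying defined defects in DNA damage repair or cell cycle control were exposed to test compounds. Growth inhibition was scored against vehicle-treated controls.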

[14] = NCI Yeast Anticancer Drug Screen. Data for the mlh1 rad18 strain (AID 175); details: S. cerevisiae mlh1 rad18 strain growth inhibition, active compounds read high
Summary of the method: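 Growth inhibition of the yeast strain was measured after compound exposure and expressed relative to vehicle-treated controls. The strain carries defined defects in DNA damage repair.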

[15] = NCI Yeast Anticancer Drug Screen. Data for the rad18 strain (AID 177); details: S. cerevisiae rad18 mutant growth inhibition, active compounds read high
Summary of the method: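 Yeast carrying a defined DNA damage repair alteration were exposed to compounds. Growth inhibition was expressed relative to vehicle-treated controls.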

[16] = at 5.0 µM (retest, dose inferred, filed as 0.5)
[17] = at 50.0 µM (retest, dose inferred, filed as 5.0)

Measured: growth inhibition

CCCN(CCC)c1c([N+](=O)[O-])cc(S(N)(=O)=O)cc1[N+](=O)[O-]
inactive: [1]; at 1.2 µM 8% | [1]; at 3.7 µM 25% | [1]; at 11.0 µM 28% | [1]; at 33.0 µM 60% | [1]; at 100.0 µM 23% | [2]; at 1.2 µM 10% | [2]; at 3.7 µM 6% | [2]; at 11.0 µM 18% | [2]; at 33.0 µM 19% | [2]; at 100.0 µM 7% | [3]; at 1.2 µM -1% | [3]; at 3.7 µM 0% | [3]; at 11.0 µM -11% | [3]; at 33.0 µM 25% | [3]; at 100.0 µM -2% | [4]; at 1.2 µM 14% | [4]; at 3.7 µM 12% | [4]; [16] -5% | [4]; at 11.0 µM 33% | [4]; at 33.0 µM 44% | [4]; [17] 26% | [4]; at 50.0 µM 63.4% | [4]; at 100.0 µM 15% | [5]; at 1.2 µM -7% | [5]; at 3.7 µM 0% | [5]; [16] -13% | [5]; at 11.0 µM -25% | [5]; at 33.0 µM 32% | [5]; [17] 15% | [5]; at 50.0 µM 51.8% | [5]; at 100.0 µM -2% | [6]; at 1.2 µM -11% | [6]; at 3.7 µM -18% | [6]; at 11.0 µM -24% | [6]; at 33.0 µM 29% | [6]; at 100.0 µM -2% | [7]; [16] -11% | [7]; [17] 35% | [7]; at 50.0 µM 47.7% | [8]; at 1.2 µM -11% | [8]; at 3.7 µM -3% | [8]; at 11.0 µM -4% | [8]; at 33.0 µM 30% | [8]; at 100.0 µM 2% | [9]; [16] 2% | [10]; at 1.2 µM -13% | [10]; at 3.7 µM -22% | [10]; [16] 4% | [10]; at 11.0 µM -17% | [10]; at 33.0 µM 32% | [10]; at 100.0 µM -9% | [11]; at 1.2 µM -6% | [11]; at 3.7 µM -2% | [11]; at 11.0 µM -7% | [11]; at 33.0 µM 3% | [11]; at 100.0 µM -2% | [12]; at 1.2 µM -27% | [12]; at 3.7 µM -28% | [12]; at 11.0 µM -16% | [12]; at 33.0 µM 31% | [12]; at 100.0 µM -6% | [13]; at 1.2 µM 3% | [13]; at 3.7 µM 10% | [13]; at 11.0 µM 16% | [13]; at 33.0 µM 30% | [13]; at 100.0 µM 6% | [14]; [16] 9% | [15]; at 1.2 µM -8% | [15]; at 3.7 µM -1% | [15]; at 11.0 µM 6% | [15]; at 33.0 µM 50% | [15]; at 100.0 µM 0%
active: [9]; [17] 73% | [9]; at 50.0 µM 85.3% | [10]; [17] 80% | [10]; at 50.0 µM 89.5% | [14]; [17] 70% | [14]; at 50.0 µM 72.9%

From PubChem BioAssay (NCI)
